Assay outcomes: PubChem, National Center for Advancing Translational Sciences (NCATS)
IL-1B inflam inh – inhibitors of inflammasome signaling (IL-1 beta secretion); THP-1 LPS/ATP IL-1B secretion, AlphaLISA, 16 h; stronger effect = lower value; activity change, % at 57.5 µM; 360,000 tested, 4.7% active; in the data active means activity change below about -50%; inconclusive means mostly about -30% to -49%
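THP-1 cells pretreated 1 hr with compounds (up to 57.5 uM final), then stimulated with LPS (250 ng/mL final) plus ATP (1.25 mM final); secreted IL-1B measured by AlphaLISA after 16 hr, decreased signal indicating inhibition.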
TDP1 block – inhibitors of human tyrosyl-DNA phosphodiesterase TDP1 | Potency, µM (doses to about 130 µM), without a hit: at the highest dose activity change, negative = inhibition, usual class: inhibitors | recombinant TDP1, AlphaScreen DNA substrate cleavage | Q9NUW8 | AID 485290 | 350,000 tested, 0.28% active; further: potency means the concentration at half of the fitted maximal effect; nearly all actives have a fitted effect of over 40% in size
Target sequence (Q9NUW8 whole entry, looked up): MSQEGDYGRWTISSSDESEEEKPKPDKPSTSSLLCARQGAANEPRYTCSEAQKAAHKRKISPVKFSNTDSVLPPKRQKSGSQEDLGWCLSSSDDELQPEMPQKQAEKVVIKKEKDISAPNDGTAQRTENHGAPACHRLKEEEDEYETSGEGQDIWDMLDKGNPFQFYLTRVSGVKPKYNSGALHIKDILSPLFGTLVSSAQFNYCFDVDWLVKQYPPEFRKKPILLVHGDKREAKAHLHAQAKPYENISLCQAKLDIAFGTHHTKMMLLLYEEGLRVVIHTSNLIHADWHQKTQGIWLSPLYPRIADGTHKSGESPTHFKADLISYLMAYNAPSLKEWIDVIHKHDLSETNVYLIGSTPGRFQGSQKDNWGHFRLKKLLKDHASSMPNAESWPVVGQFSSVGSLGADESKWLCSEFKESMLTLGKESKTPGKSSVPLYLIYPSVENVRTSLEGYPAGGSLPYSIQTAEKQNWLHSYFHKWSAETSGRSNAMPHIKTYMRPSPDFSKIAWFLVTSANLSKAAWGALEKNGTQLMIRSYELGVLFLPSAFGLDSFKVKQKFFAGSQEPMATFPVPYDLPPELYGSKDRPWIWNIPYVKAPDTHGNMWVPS
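Tdp1 1 nM final; 15 min RT w/ cpd; substrate 15 nM, 5 min; beads 10 ug/ml, 10 min; AlphaScreen read. Neg ctrl: no enzyme.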
ELG1 repair inh – inhibitors of ELG1-dependent DNA repair in HEK293T cells | 330,000 tested, 2.3% active | Potency, µM (doses to about 46.1 µM), without a hit: top-dose activity change, negative = inhibition, most hits filed as inhibitors | AID 504467 | HEK293T ELG1-luciferase reporter, luminescence, 16 h; DNA damage induced by 5-fluorouridine; further: potency means the concentration at half of the fitted maximal effect; nearly all actives have a fitted effect of over 55% in size
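5-Fluorouridine DNA damage + compound/DMSO, 2,000 cells/well, 16 h, 37 °C/5% CO2. ONE-Glo, 30 min RT, luminescence. Readout = decrease in reporter signal.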
DT40 TDP1 no CPT – qHTS for Inhibitors of human tyrosyl-DNA phosphodiesterase 1 (TDP1): qHTS in cells in absence of CPT; DT40 Tdp1-/- hTDP1 cells, no CPT, ATP luminescence, 48 h; Potency, µM (titrated, usually from 46.2 µM), without a hit: at the top dose activity change, negative = growth inhibition, actives largely listed as inhibitors; 420,000 tested, 15% active; AID 686978, 2013; further: potency means the concentration at half of the fitted maximal effect; nearly all actives have a fitted effect of over 55% in size
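Chicken DT40 Tdp1-/- cells complemented with human TDP1, screened without camptothecin (DMSO vehicle only), 400 cells/well. Compounds pin-transferred, cells incubated at 37 °C for at least 48 hr. Growth read as ATP-dependent luminescence (CellTiter-Glo, 30 min at RT).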
Giardia killer – kills Giardia lamblia. Giardia lamblia trophozoite viability. activity change, % at 7.66 µM, hits read low. 340,000 tested, 0.15% active. AID 540267; in the data active means activity change below about -80%; inconclusive means between about -30% and that limit;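 further: parasites exposed to compound for two days anaerobically before the ATP read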
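Giardia trophozoites, 100 cells per well, were exposed to compounds for 48 hrs at 37 deg C under anaerobic conditions; viability was then read as ATP content by bioluminescence after 15-30 min at room temperature.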
DT40 TDP1 CPT – DT40-hTDP1 cell growth loss with CPT | chicken DT40 Tdp1-/-;hTDP1 cells + 20 nM CPT, ATP luminescence, 48 h | Potency, µM (series often up to 46.2 µM), for the others: at the top dose activity change, negative = growth inhibition, hits mostly inhibitors | 420,000 tested, 12% active | AID 686979; further: potency means the concentration at half of the fitted maximal effect; nearly all actives have a fitted effect of over 55% in size
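Chicken DT40 Tdp1-/- cells stably complemented with human TDP1 were seeded at 400 cells/well in medium containing 20 nM camptothecin, exposed to pin-transferred compounds, and grown at 37 °C for at least 48 hr. Viability was read as ATP luminescence.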
* = called active by the depositor; ? = inconclusive; . = not tested or not shown. In the library only some 19% were active in any assay of this set; here they are far more common. Unless noted, the call rests on the fitted dose curve; in most records, active means well fitted curve in the direction sought with a large enough effect; inconclusive means small, poorly fitted or top-dose-only effect, or another doubt; inactive means no such curve, though single readings can be large; an effect the other way counts as inactive or inconclusive. On the % scale 0 is the no-effect control and ±100 the full control effect.

SMILES	IL-1B inflam inh	TDP1 block	ELG1 repair inh	DT40 TDP1 no CPT	Giardia killer	DT40 TDP1 CPT
COc1cc(CCNC2=CC(=O)c3ncccc3C2=O)ccc1O	-70.7*	.	.	5.8µM*	20.1	4.61µM*
Oc1c(Cl)cc(Cl)cc1/C=N/NC(=S)NC1CC2C=CC1C2 (stereo unspecified)	-12.7	5.7%	14.6µM*	11.6µM*	2.2	?
Cn1cc(S(=O)(=O)c2cccc(Cl)c2)c(=O)c2cc(F)c(N3CCN(c4ccc(F)cc4)CC3)cc21	.	-3.7%	.	-21.5%	.	6.6%
COc1ccc(C(=O)N2CCCCC2CCN2CCCCC2)cc1 (stereo unspecified)	.	0.0%	.	0.6%	.	-6.1%
N#C/C(=C\c1ccc(OCC(N)=O)cc1)c1ccccc1	-13.4	1.1%	?	-24.7%	-8.0	-17.6%
COCCNc1c(-c2ccc(OC)cc2)nc2ccc(Cl)cn12	?	2.5%	-0.7%	?	4.4	?
CCC(C(=O)NCc1ccccc1Cl)n1nc(C)c2sc3ccccc3c2c1=O (stereo unspecified)	.	-2.9%	.	?	.	18.4µM*
CCOC(=O)[C@]12CCCC=C1N(Cc1ccco1)C(=O)[C@H](CC(=O)NCCCOC)C2	56.2	.	.	-9.0%	.	8.5%
O=C(CNS(=O)(=O)c1ccc(Br)s1)N1CCN(c2ccc(F)cc2)CC1	-1.2	-7.6%	-4.7%	23.1µM*	15.5	?
O=C(NCc1ccco1)C1Cc2ccccc2CN1S(=O)(=O)c1ccccc1F (stereo unspecified)	?	.	.	?	1.0	18.4µM*
O=C(C1CCCCC1)N(Cc1cccnc1)c1nc2c(F)cc(F)cc2s1	.	5.2%	.	14.6µM*	.	20.6µM*
CCOc1ccc(S(=O)(=O)N2CCN(C(=O)c3ccc(C)c(S(=O)(=O)N4CCOCC4)c3)CC2)cc1	-4.0	-3.6%	?	18.4µM*	1.6	25.9µM*
NS(=O)(=O)c1cnccc1Nc1ccc(Cl)c(Cl)c1	-10.2	2.6%	-18.3%	-22.5%	3.9	-17.1%
CN1CCN(CC(O)(c2ccc(Cl)cc2)c2ccc(Cl)cc2)CC1	-85.3*	5.9%	-14.6%	20.6µM*	7.4	?
COc1ccc(CCNC(=O)Cn2nc(-c3ccc(Cl)cc3)ccc2=O)cc1OC	.	7.8%	.	?	.	?
COc1cc(OC)cc(-c2c(-c3cccs3)c3cc(-c4ccc5cc[nH]c5c4)ccc3n2C)c1	-10.3	0.0%	9.9%	13µM*	6.9	?
Cc1ccc(OCC(=O)Nc2nnc(SCc3cc(=O)n4cc(C)ccc4n3)s2)cc1	.	2.7%	.	0.2%	.	1.2%
COc1cc(OC)c(N(C)C(=O)c2sc3nc4n(c(=O)c3c2C)CCCC4)cc1Cl	.	5.2%	.	16.4µM*	.	?
O=[N+]([O-])c1ccc(N/N=C/c2ccc[nH]2)cc1	-76.8*	-8.0%	28.3%	23.1µM*	0.1	?
CC(=O)c1ccc(N2C(=O)N(Cc3ccc(F)cc3)c3ccccc3S2(=O)=O)cc1	.	4.4%	.	16.4µM*	.	20.6µM*
COc1ccc(CNC(=O)c2ccc(NC(=O)N3CCCCc4ccccc43)cc2)cc1	.	0.0%	.	18.4µM*	.	?
CCCCCCCCCCCCCCCC(O)C[N+](C)(C)CCO (stereo unspecified)	-75.9*	.	.	3.26µM*	-6.3	5.17µM*
CCOC(=O)c1c(Nc2ccc(C)cc2)nnc(-c2ccccc2)c1-c1ccccc1	.	.	.	18.4µM*	.	?
O=C(NC1CCCCC1)C(=S)N1CCOCC1	4.5	-2.7%	21.5%	16.2%	-12.4	-3.6%
CN(C)c1ncc2nc(-c3ccc(F)cc3)c(=O)n(C)c2n1	.	.	.	4.8%	.	-0.2%
SMILES	IL-1B inflam inh	TDP1 block	ELG1 repair inh	DT40 TDP1 no CPT	Giardia killer	DT40 TDP1 CPT
COc1ccc(S(=O)(=O)N2CCCCCC2)cc1N(C)S(=O)(=O)c1ccc(Cl)cc1	-28.5	4.0%	?	18.4µM*	10.1	16.4µM*
Cc1nc(-c2ccc(NC(=O)C(C)(C)C)cc2)c(-c2ccccc2)o1	-12.7	.	?	16.4µM*	7.7	?
CCOc1ccccc1CNC(=O)CN1C(=O)c2cccnc2Oc2ccc(Cl)cc21	.	1.2%	.	16.4µM*	.	?
COCC(=O)C(C(=O)OC)[C@H](CCc1ccccc1)NC(=O)OC (stereo partly specified)	.	2.5%	.	.	.	.
CC(C)C[C@H](NC(=O)c1nc[nH]c1C(=O)N[C@@H](CCCCNC(=O)OC(C)(C)C)C(=O)OC(C)(C)C)C(=O)OC(C)(C)C	-24.2	9.5%	?	20.6µM*	-6.8	20.6µM*
Cc1cc(C)cc(-n2ncc3c2CCCC3NC(=O)c2cc(C)n(C)n2)c1 (stereo unspecified)	0.0	6.9%	1.8%	?	4.1	?
CCN(Cc1cc2cccc(C)c2[nH]c1=O)C(=O)c1ccccc1OC	-2.8	11.7%	-8.1%	23.1µM*	-13.1	?
COc1cc(NS(=O)(=O)c2ccc(C)cc2)c2ncccc2c1	54.1	7.3%	?	1.16µM*	5.2	0.82µM*
COc1ccc(C2C3=C(CC(C)(C)CC3=O)Oc3ncn(Cc4ccco4)c(=N)c32)cc1 (stereo unspecified)	-59.6*	8.7%	-18.0%	-28.5%	2.5	-17.5%
COc1ccc2nc(NC(=O)c3cc(C)oc3C)sc2c1	-10.5	-1.2%	?	?	-5.7	?
COc1ccc(C(=O)c2c(NC(C)=O)sc3c2CCN(C(=O)OC(C)(C)C)C3)cc1	.	6.2%	?	?	2.0	-3.5%
CCC(C)C(NC(=O)CCC(=O)OCC(=O)[C@@]1(O)CCC2[C@@H]3CCC4=CC(=O)C=C[C@]4(C)C3[C@@H](O)C[C@@]21C)C(=O)O (stereo partly specified)	?	.	-10.6%	-21.9%	11.5	-0.9%
COc1ccccc1OCCCCn1c(-c2ccc(Cl)cc2)nc2ccccc2c1=O	.	.	.	-9.9%	.	-19.6%
CCOC(=O)c1sc2c(c1C)C(c1cccs1)C1=C(CCCC1=O)N2 (stereo unspecified)	-4.2	-2.0%	?	16.4µM*	-10.7	?
CSc1ccc(CN2CCC(N3CCC(C(=O)NC4CC4)CC3)CC2)cc1	-28.2	.	.	8.2µM*	.	20.6µM*
Nc1nc(NC(=O)c2ccc(F)cc2)ns1	-72.7*	.	?	3.1%	15.6	-3.3%
O=C(N/N=C/c1cc(Cl)cc([N+](=O)[O-])c1O)NC12CC3CC(CC(C3)C1)C2	14.1	5.4%	-27.6%	?	-4.6	?
